Among the data in ChEMBL document CHEMBL3988442, “University of Dundee, Small-Polar-MMV Screening Library” (2021) are Percent Effect values, retold here.

Design in all cases: scale not given: direction of the effect not stated beside the values
Test [1] addresses Protein translocase subunit SecA (Escherichia coli (strain K12)) (UniProt P10408). As to the kind of experiment: Assay to Identify E. coli SecA ATPase Inhibitors. The class given is functional. The conditions noted are these: 30 µM.
Test [2] addresses T1, Ubiquitin-activating enzyme e1, putative (Leishmania donovani (strain BPK282A1)) (UniProt E9BSI1).
T1 sequence (whole entry): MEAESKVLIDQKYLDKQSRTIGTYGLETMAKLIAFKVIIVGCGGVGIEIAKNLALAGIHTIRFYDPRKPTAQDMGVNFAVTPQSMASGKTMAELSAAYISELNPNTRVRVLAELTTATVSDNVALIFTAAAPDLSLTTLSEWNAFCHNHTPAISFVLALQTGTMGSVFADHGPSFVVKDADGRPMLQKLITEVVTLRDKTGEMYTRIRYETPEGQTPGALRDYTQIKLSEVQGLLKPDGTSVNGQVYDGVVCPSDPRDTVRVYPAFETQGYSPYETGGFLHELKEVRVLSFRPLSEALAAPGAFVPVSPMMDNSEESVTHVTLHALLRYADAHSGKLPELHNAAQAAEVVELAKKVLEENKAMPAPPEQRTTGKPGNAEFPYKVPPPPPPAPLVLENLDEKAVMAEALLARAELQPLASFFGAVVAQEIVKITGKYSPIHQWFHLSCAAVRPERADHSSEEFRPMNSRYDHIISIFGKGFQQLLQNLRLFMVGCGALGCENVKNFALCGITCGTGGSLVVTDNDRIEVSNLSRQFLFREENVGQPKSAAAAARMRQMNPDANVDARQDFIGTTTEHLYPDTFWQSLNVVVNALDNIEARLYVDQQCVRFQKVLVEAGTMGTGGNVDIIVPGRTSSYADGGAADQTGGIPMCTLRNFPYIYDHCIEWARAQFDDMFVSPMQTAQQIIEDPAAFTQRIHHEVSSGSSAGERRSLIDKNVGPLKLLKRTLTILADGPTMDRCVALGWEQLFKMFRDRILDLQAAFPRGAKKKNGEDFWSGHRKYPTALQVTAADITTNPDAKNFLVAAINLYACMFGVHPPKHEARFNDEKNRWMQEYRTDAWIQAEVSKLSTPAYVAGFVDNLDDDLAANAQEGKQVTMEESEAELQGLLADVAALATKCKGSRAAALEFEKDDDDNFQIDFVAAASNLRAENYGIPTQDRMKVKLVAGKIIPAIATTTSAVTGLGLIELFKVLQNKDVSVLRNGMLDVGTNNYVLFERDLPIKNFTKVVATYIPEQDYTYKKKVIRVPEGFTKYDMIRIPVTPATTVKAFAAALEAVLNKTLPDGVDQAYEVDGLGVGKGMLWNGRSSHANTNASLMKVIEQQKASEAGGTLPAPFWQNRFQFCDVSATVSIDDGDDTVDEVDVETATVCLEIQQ
As to the kind of experiment: Leishmania donovani Ubiquitin Activating Enzyme (LdE1). The class given is functional. The conditions noted are these: 30 µM.

For test [3], the target named is AMP-activated protein kinase, AMPK (Homo sapiens) (UniProt P54646+O43741+P54619+Q9UGJ0+Q9Y478+Q13131+Q9UGI9). As to the kind of experiment: AMP-dependent Kinase enzyme assay. An in vitro enzyme assay that detects ADP turnover that is directly proportional to AMPK activity. This uses naive AMPK that is activated during the assay with MK-8722. In kind it is functional. The conditions noted are these: 30 µM.

In test [4] the target is Sialic acid-binding Ig-like lectin 9 (Homo sapiens) (UniProt Q9Y336). Kind of test: Hs-Siglec9 ALPHAscreen SOP 20170721. The conditions noted are these: 10 µM.
Sialic acid-binding Ig-like lectin 9 (Homo sapiens), sequence (Q9Y336 whole entry): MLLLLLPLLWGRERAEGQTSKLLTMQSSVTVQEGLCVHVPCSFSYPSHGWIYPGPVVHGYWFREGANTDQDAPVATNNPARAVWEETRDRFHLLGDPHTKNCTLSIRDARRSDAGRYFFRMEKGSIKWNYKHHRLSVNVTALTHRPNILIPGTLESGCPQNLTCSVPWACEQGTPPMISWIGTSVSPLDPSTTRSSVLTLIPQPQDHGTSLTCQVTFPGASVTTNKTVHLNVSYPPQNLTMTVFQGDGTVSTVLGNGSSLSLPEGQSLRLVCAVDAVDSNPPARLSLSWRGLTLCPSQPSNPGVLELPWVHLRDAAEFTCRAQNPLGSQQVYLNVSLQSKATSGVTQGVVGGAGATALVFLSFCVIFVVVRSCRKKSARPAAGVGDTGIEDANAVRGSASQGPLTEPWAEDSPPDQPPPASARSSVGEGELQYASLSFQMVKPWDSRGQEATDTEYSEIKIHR
For a further test, the system named is Trypanosoma cruzi. Kind of test: Trypanosoma cruzi phosphomannomutase and mannose-1-phosphate guanylyltransferase assay. The class given is functional. The conditions noted are these: 10 µM.
The target of test [5] is T2, Arginase-2, mitochondrial (Homo sapiens) (UniProt P78540).
T2 sequence (whole entry): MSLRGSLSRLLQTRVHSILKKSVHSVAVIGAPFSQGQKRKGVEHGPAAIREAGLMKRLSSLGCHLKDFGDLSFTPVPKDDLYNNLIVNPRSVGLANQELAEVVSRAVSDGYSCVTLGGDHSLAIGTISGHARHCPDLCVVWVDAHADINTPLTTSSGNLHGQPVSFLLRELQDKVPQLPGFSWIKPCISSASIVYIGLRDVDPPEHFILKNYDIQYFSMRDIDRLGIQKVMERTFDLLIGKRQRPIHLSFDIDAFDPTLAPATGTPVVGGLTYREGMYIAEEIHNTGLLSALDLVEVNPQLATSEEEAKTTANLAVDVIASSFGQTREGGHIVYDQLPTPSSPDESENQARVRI
Kind of test: in vitro enzyme assay to detect the production of urea directly proportional to the activity of Arginase II. Further: in the data most compounds retested in dose-response had high values. The class given is functional. The conditions noted are these: 33.3 µM.

In test [6] the target is T3, Proteasome subunit beta (Trypanosoma cruzi) (UniProt O96673).
T3 sequence (whole entry): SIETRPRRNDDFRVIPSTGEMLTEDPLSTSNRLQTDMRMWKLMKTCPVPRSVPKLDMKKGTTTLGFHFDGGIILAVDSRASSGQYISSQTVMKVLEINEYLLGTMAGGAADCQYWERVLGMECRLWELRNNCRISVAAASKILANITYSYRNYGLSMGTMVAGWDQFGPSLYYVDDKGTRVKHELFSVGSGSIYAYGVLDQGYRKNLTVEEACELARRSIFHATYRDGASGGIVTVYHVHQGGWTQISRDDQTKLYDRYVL
As to the kind of experiment: Trypanosoma cruzi proteasome chymotrypsin-like activity (TcProtChymo) assay. Further: in the data most compounds retested in dose-response had high values. In kind it is functional. The conditions noted are these: 9.37 µM.

For the next test, the species on record is Homo sapiens. Kind of test: To identify inhibition of the IFN signalling (Jak-Stat) pathway via expression of an eGFP reporter gene under the control of an IFN-stimulated response element (ISRE) containing MxA promoter. The class given is functional. The conditions noted are these: 30 µM.
The target of test [7] is T4, Tyrosyl-tRNA synthetase, putative (Trypanosoma cruzi (strain CL Brener)) (UniProt Q4DSP6).
T4 sequence (whole entry): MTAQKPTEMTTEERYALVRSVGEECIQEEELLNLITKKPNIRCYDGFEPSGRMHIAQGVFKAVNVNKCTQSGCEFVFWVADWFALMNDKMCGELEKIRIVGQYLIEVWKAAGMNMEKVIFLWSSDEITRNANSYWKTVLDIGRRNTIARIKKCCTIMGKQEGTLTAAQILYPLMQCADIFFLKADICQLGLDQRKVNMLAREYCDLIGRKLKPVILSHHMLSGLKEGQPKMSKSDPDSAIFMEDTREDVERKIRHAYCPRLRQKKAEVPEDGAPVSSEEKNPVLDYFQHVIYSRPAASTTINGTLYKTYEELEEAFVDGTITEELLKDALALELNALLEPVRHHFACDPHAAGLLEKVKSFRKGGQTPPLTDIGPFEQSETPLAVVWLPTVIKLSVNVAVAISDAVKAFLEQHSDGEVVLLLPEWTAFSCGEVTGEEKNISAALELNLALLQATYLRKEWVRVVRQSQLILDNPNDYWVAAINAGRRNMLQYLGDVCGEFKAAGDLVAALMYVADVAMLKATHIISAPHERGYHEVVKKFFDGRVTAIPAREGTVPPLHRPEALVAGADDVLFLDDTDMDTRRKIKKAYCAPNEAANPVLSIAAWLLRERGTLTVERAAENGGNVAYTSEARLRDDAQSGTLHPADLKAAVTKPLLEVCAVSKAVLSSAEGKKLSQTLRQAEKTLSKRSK
Kind of test: Trypanosoma cruzi tyrosyl tRNA synthetase (TcYRS) _High Tyrosine SOP. Further: in the data most compounds retested in dose-response had high values. The class given is functional. The conditions noted are these: 30 µM.

Test [8] has as its target T4, Tyrosyl-tRNA synthetase, putative (Trypanosoma cruzi (strain CL Brener)). Kind of test: Trypanosoma cruzi tyrosyl tRNA synthetase (TcYRS) SOP. In kind it is functional. The conditions noted are these: 30 µM.
The target of test [9] is Chromo domain-containing protein 1 (Saccharomyces cerevisiae (strain ATCC 204508 / S288c) (Baker's yeast)) (UniProt P32657). As to the kind of experiment: ScCHD-1 Enzyme Inhibition Assay. Further: in the data most compounds retested in dose-response had high values. The conditions noted are these: 30 µM. The class given is functional.
Chromo domain-containing protein 1 (Saccharomyces cerevisiae (strain ATCC 204508 / S288c) (Baker's yeast)), sequence (P32657 whole entry, the tested form may be a part): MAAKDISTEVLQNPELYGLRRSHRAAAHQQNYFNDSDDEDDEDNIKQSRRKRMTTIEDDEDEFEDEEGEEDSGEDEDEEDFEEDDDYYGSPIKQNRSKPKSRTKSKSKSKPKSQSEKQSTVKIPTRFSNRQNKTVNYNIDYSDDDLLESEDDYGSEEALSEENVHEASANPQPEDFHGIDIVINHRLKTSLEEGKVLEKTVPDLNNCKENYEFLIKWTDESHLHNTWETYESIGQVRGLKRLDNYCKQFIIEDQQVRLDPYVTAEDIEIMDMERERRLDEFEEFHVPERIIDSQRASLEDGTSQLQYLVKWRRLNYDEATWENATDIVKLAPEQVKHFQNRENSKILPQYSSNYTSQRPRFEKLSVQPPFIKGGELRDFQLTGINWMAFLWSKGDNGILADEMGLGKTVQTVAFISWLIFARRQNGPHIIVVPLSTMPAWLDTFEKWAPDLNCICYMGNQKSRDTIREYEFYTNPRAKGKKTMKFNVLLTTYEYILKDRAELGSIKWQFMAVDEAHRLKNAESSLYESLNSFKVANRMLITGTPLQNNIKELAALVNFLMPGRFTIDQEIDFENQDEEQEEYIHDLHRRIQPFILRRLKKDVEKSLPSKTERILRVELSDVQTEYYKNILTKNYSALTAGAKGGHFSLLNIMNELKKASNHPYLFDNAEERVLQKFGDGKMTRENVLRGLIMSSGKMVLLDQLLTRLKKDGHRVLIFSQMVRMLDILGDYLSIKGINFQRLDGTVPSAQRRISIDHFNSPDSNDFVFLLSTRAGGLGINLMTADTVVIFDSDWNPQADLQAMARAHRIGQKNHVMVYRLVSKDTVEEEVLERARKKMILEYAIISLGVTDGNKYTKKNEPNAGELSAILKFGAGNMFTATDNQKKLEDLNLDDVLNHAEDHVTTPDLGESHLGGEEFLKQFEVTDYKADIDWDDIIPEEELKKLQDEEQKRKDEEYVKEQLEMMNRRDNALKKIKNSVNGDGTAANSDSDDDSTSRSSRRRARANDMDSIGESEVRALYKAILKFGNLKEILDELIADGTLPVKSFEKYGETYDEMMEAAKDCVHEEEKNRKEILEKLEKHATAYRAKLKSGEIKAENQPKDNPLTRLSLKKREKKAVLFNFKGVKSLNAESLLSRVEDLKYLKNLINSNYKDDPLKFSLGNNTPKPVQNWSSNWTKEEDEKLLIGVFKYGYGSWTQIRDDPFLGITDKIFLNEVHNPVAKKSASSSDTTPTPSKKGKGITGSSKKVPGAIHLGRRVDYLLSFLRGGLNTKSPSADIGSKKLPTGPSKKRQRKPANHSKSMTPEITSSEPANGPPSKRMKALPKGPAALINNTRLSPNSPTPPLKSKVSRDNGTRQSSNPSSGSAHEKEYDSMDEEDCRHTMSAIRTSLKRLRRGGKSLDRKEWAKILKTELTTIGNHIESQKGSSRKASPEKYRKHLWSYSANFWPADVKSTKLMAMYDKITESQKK

For some of these results: Potency and affinity values are given separately.

Protein translocase subunit SecA (Escherichia coli (strain K12)), sequence (P10408 whole entry): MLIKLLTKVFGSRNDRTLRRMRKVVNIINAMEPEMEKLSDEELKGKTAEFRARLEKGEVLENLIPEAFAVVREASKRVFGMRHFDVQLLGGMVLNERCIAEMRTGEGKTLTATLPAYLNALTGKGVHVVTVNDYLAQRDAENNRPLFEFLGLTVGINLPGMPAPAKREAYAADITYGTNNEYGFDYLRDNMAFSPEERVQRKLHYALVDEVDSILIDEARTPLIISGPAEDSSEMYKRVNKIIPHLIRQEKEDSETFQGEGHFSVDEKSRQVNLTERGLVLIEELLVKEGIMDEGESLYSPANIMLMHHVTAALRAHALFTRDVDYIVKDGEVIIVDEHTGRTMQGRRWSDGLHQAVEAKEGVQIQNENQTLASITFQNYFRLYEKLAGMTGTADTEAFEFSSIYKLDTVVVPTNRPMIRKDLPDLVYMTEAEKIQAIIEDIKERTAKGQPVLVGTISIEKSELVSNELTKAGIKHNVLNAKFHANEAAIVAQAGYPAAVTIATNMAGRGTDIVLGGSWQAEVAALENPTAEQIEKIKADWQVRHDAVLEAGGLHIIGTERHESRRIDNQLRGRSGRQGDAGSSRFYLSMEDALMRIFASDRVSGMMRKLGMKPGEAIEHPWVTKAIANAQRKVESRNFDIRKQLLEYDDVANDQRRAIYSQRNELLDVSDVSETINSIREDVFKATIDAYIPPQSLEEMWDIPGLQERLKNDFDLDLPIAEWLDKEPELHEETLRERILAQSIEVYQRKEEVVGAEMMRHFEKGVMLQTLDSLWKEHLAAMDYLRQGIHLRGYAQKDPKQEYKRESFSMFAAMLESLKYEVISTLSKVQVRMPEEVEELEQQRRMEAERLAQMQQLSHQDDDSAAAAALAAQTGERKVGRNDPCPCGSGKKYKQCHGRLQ

For the molecule `CCc1nc(CC(=O)Nc2cnn(CC3CCCO3)c2)cs1` (stereo unspecified), the Percent Effect in [1] is -2.62%; in test [2], 8.11%; in test [3], -12.1%; in [4] it was -2.05%; with Trypanosoma cruzi, -0.965%; in test [5] it was -1.43%. Further, the Percent Effect in test [6] was 7.59%; in the test listed under Homo sapiens, 0.276%; in [7], -4.76%; in test [8] it was -2.44%; in test [9], -1.6%.

As for `Cc1ccc(F)cc1NC(=O)NCC(C)N1CCOCC1` (stereo unspecified), the Percent Effect in test [1] was -1.78%; in [2], 18.9%; in [3] it was 0.541%; in [4] it was -0.431%; in the test with Trypanosoma cruzi, 0.391%; in test [5] it was 1.25%. For the same molecule, the Percent Effect in test [6] worked out at 9.55%; in the test listed under Homo sapiens, 14.3%; in test [7], 11.9%; in [8], 18.3%; in test [9], 3.74%.

`COc1ccc(C)cc1CSCCn1nc2ccccn2c1=O`: the Percent Effect in test [1] was -4.01%; in test [2], 20.8%; in test [3], -1.24%; in [4], -10.9%; in the test on Trypanosoma cruzi it was 4.6%; in [5], -1.47%. For the same molecule, the Percent Effect in test [6] was 12.7%; in the test listed under Homo sapiens, 11.9%; in test [7], 3.81%; in [8] it was 21.2%; in test [9] it was -22.4%.

`CC(C)C(C)NC(=O)Nc1ccc(CS(C)(=O)=O)cc1` (stereo unspecified): the Percent Effect in [1] was -5.9%; in test [2], 5.26%; in test [3], 7.91%; in [4], 3.79%; in the test on Trypanosoma cruzi it was 4.77%; in test [5], -14.2%. Also, the Percent Effect is 15.6% in [6]; 12.9% in the test listed under Homo sapiens; -5.32% in [7]; 10.4% in test [8]; -1.16% in [9].

Regarding `COc1ccccc1N1CCC(CNCc2cccc(OC)c2OC)C1` (stereo unspecified), the Percent Effect was -3.66% in [1]; 10.8% in [2]; -14.2% in test [3]; 3.03% in test [4]; 6.51% in the test with Trypanosoma cruzi; -13.6% in test [5]. The Percent Effect in test [6] is 7.75%; in the test listed under Homo sapiens, 18.9%; in test [7], 13.3%; in test [8], 23.5%; in test [9], -8.44%.

For `O=C(NCc1nnc2n1CCC2)N(Cc1ccco1)C1CC1`, the Percent Effect in test [1] was -0.0964%; in test [2], 8.11%; in test [3] it was -2.14%; in test [4] it was 3.8%; in the test with Trypanosoma cruzi, -2.12%; in [5], -2.86%. Moreover, the Percent Effect was 20.3% in [6]; 14.6% in the test listed under Homo sapiens; 3.7% in test [7]; 12.2% in [8]; -2.31% in test [9].

For the molecule `CCCN1CCN(C(=O)c2cnccn2)[C@H]2CS(=O)(=O)C[C@H]21`, the Percent Effect in [1] is -2.77%; in [2], 2.7%; in [3] it was -5.74%; in [4], 30.7%; with Trypanosoma cruzi, 3.86%; in [5], 2.38%. For the same molecule, the Percent Effect was 2.93% in test [6]; 6.26% in the test filed under Homo sapiens; 4.76% in test [7]; 12.2% in test [8]; -5.99% in [9].

Regarding `CN(CC1COc2ccccc2O1)C(=O)NCCCn1cncn1` (stereo unspecified), the Percent Effect in test [1] was -0.909%; in [2], 18.4%; in test [3], 0.582%; in test [4], 5.7%; in the test with Trypanosoma cruzi, 2.63%; in test [5] it was 2.3%. Also, the Percent Effect in test [6] was 6.52%; in the test filed under Homo sapiens it was 8.47%; in [7], 6.37%; in test [8] it was 24.4%; in test [9] it was -11.6%.

For the molecule `CCCc1n[nH]c(C2CN(CCn3cccn3)CCO2)n1` (stereo unspecified), the Percent Effect in test [1] was -6.25%; in test [2], -4.17%; in test [3], -1.07%; in test [4], -3.33%; in the test on Trypanosoma cruzi, 2.04%; in [5] it was 2.21%. The Percent Effect was 11.9% in [6]; -12.6% in the test filed under Homo sapiens; 2.1% in test [7]; 0% in test [8]; -1.2% in test [9].

`O=C(NCCn1ccc(-c2ccccn2)n1)c1ccncc1`: the Percent Effect in test [1] is -1.48%; in test [2], 8.22%; in test [3], -7.04%; in test [4], 17.5%; in the test on Trypanosoma cruzi, 6.46%; in test [5], -3.18%. Further, the Percent Effect was 9.94% in test [6]; 4.13% in the test filed under Homo sapiens; 2.15% in test [7]; 10% in test [8]; -3.21% in test [9].

On to `CCN1C[C@@H]2[C@@H](OC)CCN(S(=O)(=O)c3ccccc3F)[C@@H]2C1`, for which the Percent Effect in [1] is -2.71%; in test [2], 5.33%; in test [3], 11.3%; in test [4] it was 0.304%; in the test on Trypanosoma cruzi it was -2.56%; in test [5] it was 4.43%. Further, the Percent Effect in [6] was 0.793%; in the test listed under Homo sapiens, 4.67%; in test [7], -1.06%; in test [8] it was 3.85%; in [9], -0.244%.
